# HTR5A ag ctr: HTR5A agonism, opioid heterodimer counter-screen; P47898; HTR5A agonist assay, luminescence, cell-based; activation, % at 9.3 µM; AID 504692; hit rate 0.61% among 340,000; in the data active = activation mostly above about 9.5%, no sharp cut-off; inactive = mostly below about 7.6%
# Target sequence (P47898 whole entry, looked up): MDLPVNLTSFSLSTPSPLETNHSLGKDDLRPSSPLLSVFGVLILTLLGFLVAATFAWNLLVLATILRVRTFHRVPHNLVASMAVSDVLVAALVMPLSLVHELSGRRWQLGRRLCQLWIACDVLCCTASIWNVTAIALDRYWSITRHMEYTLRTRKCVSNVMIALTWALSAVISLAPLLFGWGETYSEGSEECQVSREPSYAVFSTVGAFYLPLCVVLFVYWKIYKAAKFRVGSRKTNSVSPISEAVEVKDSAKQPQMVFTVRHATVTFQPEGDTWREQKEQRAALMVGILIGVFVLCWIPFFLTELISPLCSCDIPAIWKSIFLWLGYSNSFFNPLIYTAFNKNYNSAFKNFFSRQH
# OPRM1-OPRD1 ag: agonists of human mu-delta opioid receptor heterodimerization; hit rate 0.3% among 340,000; P35372+P41143; activation, % at 9.3 µM; cells, OPRM1-OPRD1 heterodimerization, luminescence; in the data active = activation above about 18%
# OPRM1-OPRD1 inv: inverse agonists of human mu-delta opioid receptor heterodimerization; hit rate 0.21% among 340,000; P35372+P41143; inhibition, % at 9.3 µM; cell-based MOR-DOR heterodimer luminescence, inverse agonism; in the data active = inhibition above about 22%, passing the limit was not always enough
# HTR5A inv ag: inverse agonist of human HTR5A in OPRM1-OPRD1 counter-screen | P47898 | HTR5A cell line, luminescence, inverse agonism | inhibition, % at 9.3 µM | hit rate 0.083% among 340,000; in the data active = inhibition mostly above about 23%, no sharp cut-off; inactive = mostly below about 18%
# A number is an active result; . = inactive. An excerpt weighted towards active compounds, which were near 1.1% of everything screened.
SMILES,HTR5A ag ctr,OPRM1-OPRD1 ag,OPRM1-OPRD1 inv,HTR5A inv ag
Cc1cc(NC(=O)c2ccc(COc3ccccc3Cl)o2)no1,9.7,.,.,.
Cc1cccc(NC(=S)N/N=C2/CCCCc3ccccc32)c1,.,.,.,.
COc1ccc(-c2noc(N3CCCC(C(=O)Nc4ccc(F)cc4F)C3)n2)cc1 (centres undefined),.,.,.,.
CN(C)c1ccc(N/C(N)=N/c2nc(C(F)(F)F)cc(C(F)(F)F)n2)cc1,.,.,.,.
CCc1cc(C(=O)N2CCCC(C(=O)c3ccc(C(F)(F)F)cc3)C2)n(C)n1 (centres undefined),.,.,.,.
N/C(=N\OC(=O)c1ccc2ccccc2c1)c1ccncc1,.,.,.,.
O=C(/C=C/C(Cl)(Cl)Cl)Nc1ccc(Cl)cc1,17,18,.,.
Cc1ccc(-c2nnn(CC(=O)N(CC3CCCO3)C(C(=O)NC3CCCC3)c3ccc(O)cc3)n2)o1 (centres undefined),9.4,.,.,.
COc1ccc(-c2csc(NC(=O)C3=NN(c4ccccc4)C(=O)CC3)n2)cc1,10.3,.,.,.
Nc1nonc1-n1nnc(C(=O)N/N=C/c2cccc(Cl)c2)c1-c1ccc2c(c1)OCO2,10,.,.,.
O=C(CCl)N(c1ccccc1)C1CCCCC1,42.1,32.6,.,.
O=C(COC(=O)C1CCCCC1)Nc1cccc(F)c1,.,.,.,.
CSc1ccc(/C=C2\C(=N)N3N=C(CC(=O)N4CCCCC4)SC3=NC2=O)cc1,.,.,.,.
CNC(=O)c1sc(-c2ccccc2)nc1C,.,.,.,.
COc1ccccc1CCNC(=O)c1ccc(Br)s1,.,.,.,.
COc1ccc(C(=O)C(CCC(CNC(C)(C)C)C(=O)c2ccc(OC)cc2)CNC(C)(C)C)cc1 (centres undefined),12.7,.,.,.
O=C(COc1cccc(Br)c1)N/N=C1\CCCc2ccccc21,14,.,.,.
CN(C)CCCN(C(=O)COc1ccccc1)c1nc2ccc(F)cc2s1,.,.,.,.
O=C(CCn1c(=S)[nH]c2ccccc2c1=O)N1CCCCC1,9.4,.,.,.
Cc1ccc([C@H]2C(C(=O)O)=CC[C@@H](c3cccs3)N2S(=O)(=O)c2ccc(C)cc2)cc1,.,.,.,.
Cc1cc(NC(=O)CSc2nccn2C)n(-c2ccccc2)n1,14,.,.,.
CC(C)CCNC(=O)C1CCN(S(=O)(=O)c2ccc3c(c2)CC(C)N3C(=O)C2CCC2)CC1 (centres undefined),.,.,.,.
Oc1ccccc1/C=N/NC(=S)NCCc1ccccc1,10,.,.,.
COc1cc(OC)cc(C(=O)Nc2ccc(Nc3ccccc3)cc2)c1,.,.,.,.
Cc1ccc2nsnc2c1NC(=S)NC(=O)c1ccco1,.,.,.,.
SMILES,HTR5A ag ctr,OPRM1-OPRD1 ag,OPRM1-OPRD1 inv,HTR5A inv ag
Cc1cc(CNC(=O)COc2ccccc2)c2ccccc2n1,.,.,.,.
C/C(=N\N)c1c(-c2ccccc2)c2cc(C)ccc2[nH]c1=O,.,.,.,.
c1ccc(-c2cnn3nnnc3n2)cc1,12,.,.,.
O=C(CCCCCn1c(=S)[nH]c2ccc(N3CCOCC3)cc2c1=O)NCc1ccc2c(c1)OCO2,12,.,.,.
COc1ccc(NC(=O)C2CCCNC2)cc1OCC(C)C (centres undefined),.,.,.,.
CN(CC(=O)Nc1ccc(F)cc1)C(=O)C1CCN(C(=O)Nc2ccccc2)CC1,.,.,.,.
Cc1ccc(Nc2nc(N)nc(CCl)n2)c(C)c1,63,61,.,.
COC(=O)c1cc(NC(=O)Cc2cccs2)cc(C(=O)OC)c1,.,.,.,.
COC(=O)c1cc(NS(=O)(=O)c2ccc(N3CCOCC3)c(NC(C)=O)c2)cc(C(=O)OC)c1,.,.,.,.
Cn1cccc1/C=C(/C#N)C(N)=S,.,.,37,.
CCOC(=O)c1nnn(-c2nonc2N)c1COc1ccccc1,11,.,.,.
Cc1c(C(=O)NCCC2=CCCCC2)sc2ncnc(N3CCCCC3C)c12 (centres undefined),11,.,.,.
Cc1[nH]c(C)c(S(=O)(=O)NCc2ccc(F)cc2)c1C(=O)N1CCCCC1,.,.,.,.
O=C(N/N=C/c1cc(Cl)ccc1O)c1ccccc1Br,12,.,.,.
COc1ccc(NC(=O)CCc2nnc3ccc(N4CCC(C)CC4)nn23)cc1OC,.,.,.,.
Cc1ccc2nc(/C(C#N)=C\c3ccc([N+](=O)[O-])o3)[nH]c2c1,105,575,.,.
CCN(CC)CCNC(=O)c1cc2c(s1)-c1ccccc1SC2,13,.,.,.
C=CCNC(=O)c1n[nH]c2c1CC(C(C)(C)CC)CC2 (centres undefined),.,.,.,.
O=C(CN1c2ccccc2Sc2ccccc21)N/N=C/c1ccc(Cl)cc1Cl,.,.,.,.
O=C(N/N=C/c1ccccn1)c1ccc(Cl)c(Cl)c1,.,.,.,.
Cc1ccc(S(=O)(=O)Nc2nc(C)c(C(=O)N/N=C/c3ccccc3)s2)cc1,13,.,.,.
COc1cc(C2N(C)C(=O)c3ccccc3N2C)ccc1O (centres undefined),9.5,.,.,.
C[C@]12c3[nH]c4cc(-c5ccco5)ccc4c3CCN1C(=O)[C@@H](CC(=O)NCC13CC4CC(CC(C4)C1)C3)C[C@@H]2C(=O)N1CCOCC1,.,.,.,.
O=C1C=C(O)C(n2cncn2)C(c2ccc(F)cc2)C1 (centres undefined),.,.,.,.
CC[C@]12c3[nH]c4cc(-c5ccco5)ccc4c3CCN1C(=O)[C@@H](CC(=O)NCc1ccco1)C[C@@H]2C(=O)N1CCN(C(=O)C2CC2)CC1,4.4,.,.,.
SMILES,HTR5A ag ctr,OPRM1-OPRD1 ag,OPRM1-OPRD1 inv,HTR5A inv ag
Cc1noc(C)c1Cc1ccc(O)cc1,14,.,.,.
O=C(CSc1nnc(-c2ccccc2F)o1)Nc1ccc(N2CCOCC2)cc1,.,.,.,.
COc1ccc2c(Cl)c(-c3nnc(SCC(N)=O)n3C)sc2c1,.,.,.,.
COc1ccc(CN(C)C(=O)Cc2ccc(OC)c(S(=O)(=O)N3CCOCC3)c2)cc1,.,.,.,.
O=C(O)C(SC(C(=O)O)c1ccccc1)c1ccccc1 (centres undefined),.,.,.,.
O=C1CC(c2cccc(Cl)c2)Cc2nc(N3CCOCC3)ncc21 (centres undefined),13,.,.,.
CC(C)(C)c1ccc(Oc2ccc(NC(=O)c3cccs3)cn2)cc1,13,.,.,.
O=C1Nc2ccccc2C1(c1ccccc1)c1ccccc1,39.1,29.3,.,.
Cc1csc(Cn2c(CN(C)C)nc3ccccc3c2=O)n1,.,.,.,.
Cc1ccc(-c2csc(-c3c[nH]c4ccccc34)n2)c(C)c1,.,.,.,.

# Screening data deposited in PubChem BioAssay by The Scripps Research Institute Molecular Screening Center.
